Measurements taken from PubChem BioAssay (NCI).
This is part of a sample that, as a whole, favours compounds with a hit. Of some 83,000 tested, about 20% had one in any assay.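 Growth was measured after 48 h exposure to one concentration of compound in 96-well plates. Values under 10 count as active.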 Calls of active or inactive are those of the source.

Legend:
Assay in all cases: NCI-60 one-dose screen, 48 h (100 = growth as untreated, 0 = no growth, -100 = all killed)
Conditions in all cases: 10 µM unless noted
[1] = test system: SK-MEL-2 melanoma
[2] = test system: EKVX NSCLC
[3] = test system: SN12C renal
[4] = test system: UO-31 renal
[5] = test system: TK-10 renal
[6] = test system: ACHN renal
[7] = test system: CAKI-1 renal
[8] = test system: CCRF-CEM leukemia
[9] = test system: MOLT-4 leukemia
[10] = test system: A498 renal

Measured: growth

CCN(CC)c1ccc(/C=N\NC(=O)/C=C/C=C/c2ccc3c(c2)OCO3)c(O)c1
inactive: [1] 65.7% | [2] 52.2% | [3] 54.1% | [4] 25% | [5] 37.8% | [6] 25.6% | [7] 29.3% | [8] 21.7% | [9] 18.3%

Nc1ccc(S(=O)(=O)O)c2ccc(N=Nc3ccc(N=Nc4ccc(S(=O)(=O)O)cc4)c4ccccc34)c(O)c12
inactive: [1] 110% | [2] 124% | [3] 98.1% | [4] 55.8% | [5] 98.7% | [6] 101% | [7] 95.3% | [10] 98.8% | [9] 80.2%

Nc1n[nH]c2ccc([C@@H]3Nc4ccc5cn[nH]c5c4[C@H]4C5CCC(C5)[C@@H]34)cc12 (stereo partly specified)
inactive: [1] 55.5% | [2] 48.7% | [3] 43.9% | [4] 38.9% | [5] 74.3% | [6] 39.2% | [7] 33.2% | [8] 15.6% | [9] 20.8%

Cn1nc(N)c2cc([C@@H]3Nc4ccc5[nH]ncc5c4[C@H]4C5CCC(C5)[C@@H]34)ccc21 (stereo partly specified)
inactive: [1] 46.6% | [2] 47.1% | [3] 50.7% | [4] 40.6% | [5] 80.4% | [6] 39.6% | [7] 40.9% | [8] 16.7% | [9] 20.1%

CC(C)c1c(C(=O)c2ccccc2)c(-c2ccccc2)c(-c2ccc(F)cc2)n1CC[C@@H](O)C[C@@H](O)CC(=O)O
inactive: [1] 36.2% | [2] 68.2% | [3] 31.9% | [4] 72% | [5] 116% | [6] 25.3% | [7] 21.6% | [8] 81.4% | [9] 87.6%

CCN(CC)CCCCNc1c2ccc(Cl)cc2nc2ccc(OC)cc12
inactive: [5] 15.4%
active: [1] 2.05% | [2] -8.96% | [3] 4.57% | [4] -14.6% | [6] -56.7% | [7] 9.92% | [10] -83.9% | [9] -22.2%

COc1ccc(/C=N/C2=C(C#N)C(c3ccc(N(C)C)cc3)c3ccc4ccccc4c3O2)cc1 (stereo unspecified)
inactive: [1] 62.6% | [2] 61.3% | [3] 72.3% | [4] 46.5% | [5] 132% | [6] 66% | [7] 19.6% | [8] 63.1% | [9] 54.4%

CN(CCCCCl)P(=O)(OCc1ccc([N+](=O)[O-])o1)C(F)(F)c1ccc(CC(=O)NC[C@@H](O)/C=C\[C@@H](O)[C@H](CO)Cc2ccccc2)cc1 (stereo partly specified)
inactive: [1] 66.5% | [2] 99.3% | [3] 98.8% | [4] 88.9% | [5] 113% | [6] 94% | [7] 104% | [10] 83.8% | [9] 93.5%

COc1cc(/C=C/C(=O)Nc2cccnc2Nc2ccc(F)cc2)cc(OC)c1OC
inactive: [1] 68.4% | [2] 92.5% | [3] 109% | [4] 89.2% | [5] 103% | [6] 102% | [7] 88.6% | [8] 85% | [9] 87.5%

CCNc1ncnc2c1cnn2C1CCCO1 (stereo unspecified)
inactive: [1] 116% | [2] 115% | [3] 103% | [4] 86% | [5] 116% | [6] 104% | [7] 101% | [8] 87.6% | [9] 92.3%

COc1cccc(/C=C2\Oc3cc(OCCN4CCCC4)ccc3C2=O)c1
inactive: [1] 102% | [2] 89.3% | [3] 97.3% | [4] 80.8% | [5] 89.3% | [6] 104% | [7] 98.5% | [8] 71.6% | [9] 88.9%

COc1ccc(C(=O)/C=C/c2cccnc2Nc2cc(OC)c(OC)c(OC)c2)cc1
inactive: [1] 47.4% | [2] 61.9% | [4] 51.1% | [5] 44.9% | [6] 16.4% | [7] 32.2%
active: [3] 8.5% | [8] -16.5% | [9] 2.59%

Cc1ccc(NS(=O)(=O)c2ccc(-c3cnc(C4CC4)o3)cc2)cc1C
active: [10] -15.8%
inactive: [1] 38.5% | [2] 27% | [3] 43.6% | [4] 38.5% | [5] 44% | [6] 40.7% | [7] 27.2% | [9] 30.1%

CCCCn1c(-c2ccc(C(=O)O/N=C(\N)c3ccc4ccccc4c3)cc2)nc(-c2ccccc2)c1-c1ccccc1
active: [4] -24.1% | [6] -72.7%
inactive: [1] 96.4% | [2] 75.7% | [3] 63.5% | [5] 86.2% | [7] 32.3% | [8] 40.8% | [9] 62.8%
